PubChem BioAssay (EPA / NIEHS)
Results filed as inconclusive are left out. The source made the active and inactive calls. Rule for the calls, unless noted: active = hit-call score of the fitted dose curve at least 0.9, where 1 is the maximum; inactive = score below 0.9.

Legend:
[1] = test system: Brachyury (BRA) Protein Expression, Deisenroth Lab, TBXT (gene 6862); assay: CCTE_Deisenroth_DEVTOX-GLR_legacy_Bra: (Legacy) CCTE's DevTox GLR-Endo Assay Evaluation of Brachyury (BRA) Protein Expression, Deisenroth Lab (AID 2284329)
In short: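 RUES2-GLR human pluripotent cells differentiated 48 h with two 24-h-interval chemical exposures (1 nM - 200 uM, 10 points); fixed, nuclear-stained, imaged. Bra+ cell percentage (intensity 5x BMAD above pluripotent control median) fitted relative to 0.2% DMSO.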

[2] = CCTE_Deisenroth_DEVTOX-GLR_legacy_CellCount: (Legacy) Viability Assessment in CCTE's DevTox GLR-Endo Assay, Deisenroth Lab (AID 2284331); conditions: actives raise or lower the signal
In short: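 Nuclei count by fluorescence high-content imaging (5 fields/well) after 48 h differentiation of RUES2-GLR cells. Two exposures, 24 h apart; 1 nM - 200 uM series; n=4. Bidirectional fit vs DMSO.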

[3] = test system: SRY-box transcription factor 17 (SOX17) Protein Expression, Deisenroth Lab, SOX17 (gene 64321); assay: CCTE_Deisenroth_DEVTOX-GLR_legacy_Sox17: (Legacy) CCTE's DevTox GLR-Endo Assay Evaluation of SRY-box transcription factor 17 (SOX17) Protein Expression, Deisenroth Lab (AID 2284341); conditions: actives raise or lower the signal
In short: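 RUES2-GLR human pluripotent cells, seeded 24 h, then differentiated 48 h in defined media with two chemical exposures 24 h apart (1 nM - 200 uM, 10 points). Sox17+ fraction from high-content fluorescence imaging; bidirectional fit versus 0.2% DMSO.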

[4] = test system: SRY-box transcription factor 2 (SOX2) Protein Expression, Deisenroth Lab, SOX2 (gene 6657); assay: CCTE_Deisenroth_DEVTOX-GLR_legacy_Sox2: (Legacy) CCTE's DevTox GLR-Endo Assay Evaluation of SRY-box transcription factor 2 (SOX2) Protein Expression, Deisenroth Lab (AID 2284346)
In short: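 RUES2-GLR human pluripotent cells seeded 24 h, then differentiated 48 h in defined media with two chemical doses 24 h apart (10-point, 1 nM–200 uM). Fixed, nuclear-stained, imaged; % Sox2+ cells (>5x BMAD over endoderm control median), DMSO-subtracted, fitted upward.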

[5] = test system: SRY-box transcription factor 17 (SOX17) Protein Expression, Deisenroth Lab, SOX17 (gene 64321); assay: CCTE_Deisenroth_DEVTOX-GLR_Endo_SOX17: CCTE's DevTox GLR-Endo Assay Evaluation of SRY-box transcription factor 17 (SOX17) Protein Expression, Deisenroth Lab (AID 2284413)
In short: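 Endpoint: % change in SOX17+ fraction (SOX17+ cells / cell count) vs 0.2% DMSO solvent control. RUES2-GLR reporter cells, 48 h endoderm differentiation, two doses at 24 h intervals, high-content fluorescence imaging, 5 fields/well.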

[6] = test system: Brachyury (BRA) Protein Expression, TBXT (gene 6862); assay: CCTE_Deisenroth_DEVTOX-GLR_Endo_BRA: CCTE's DevTox GLR-Endo Assay Evaluation of Brachyury (BRA) Protein Expression, Deisenroth Lab (AID 2284417)
In short: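 RUES2-GLR human pluripotent cells, seeded 24 h, then differentiated 48 h in defined media with two chemical exposures 24 h apart (10-point series, 1 nM - 200 uM). Fixed, nuclear-stained, imaged; endpoint is percent BRA+ cells minus 0.2% DMSO control.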

[7] = CCTE_Deisenroth_DEVTOX-GLR_Endo_CellCount: Viability Assessment in CCTE's DevTox GLR-Endo Assay, Deisenroth Lab (AID 2284420)
In short: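 Nuclei counted by fluorescence microscopy as a surrogate for cell number, expressed as percent change relative to 0.2% DMSO control. Human RUES2-GLR cells, 48 h differentiation, dosed twice; 1 nM - 200 uM series.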

[8] = test system: SRY-box transcription factor 17 (SOX17) Protein Expression, Deisenroth Lab, SOX17 (gene 64321); assay: CCTE_Deisenroth_DEVTOX-GLR_Pluri_SOX17: CCTE's DevTox GLR-Pluri Assay Evaluation of SRY-box transcription factor 17 (SOX17) Protein Expression, Deisenroth Lab (AID 2284427; active = hit-call score of the fitted dose curve at least 0.9, where 1 is the maximum)
In short: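 Readout: percent SOX17+ cells (SOX17+ count/cell count) by high-content imaging of an inducible fluorescent reporter, corrected for 0.2% DMSO solvent control. RUES2-GLR cells, 48 h differentiation, dosed twice at 24 h intervals, 1 nM - 200 uM.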

[9] = test system: SRY-box transcription factor 2 (SOX2) Protein Expression, Deisenroth Lab, SOX2 (gene 6657); assay: CCTE_Deisenroth_DEVTOX-GLR_Pluri_SOX2: CCTE's DevTox GLR-Pluri Assay Evaluation of SRY-box transcription factor 2 (SOX2) Protein Expression, Deisenroth Lab (AID 2284428)
In short: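 RUES2-GLR (human pluripotent), 48 h post-dosing, 2 exposures q24h, 1 nM–200 uM 10-pt. Fixed, nuclear dye, high-content imaging 5 fields/well. Endpoint: % SOX2+ cells (SOX2+/total count) vs 0.2% DMSO; n≥4.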

[10] = test system: Brachyury (BRA) Protein Expression, Deisenroth Lab, TBXT (gene 6862); assay: CCTE_Deisenroth_DEVTOX-GLR_Pluri_BRA: CCTE's DevTox GLR-Pluri Assay Evaluation of Brachyury (BRA) Protein Expression, Deisenroth Lab (AID 2284429; active = hit-call score of the fitted dose curve at least 0.9, where 1 is the maximum)
In short: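 Human pluripotent RUES2-GLR cells, seeded 24 h, were differentiated 48 h in defined media with two chemical doses at 24-h intervals (10-point, 1 nM - 200 uM). Readout: percent BRA+ cells by fluorescent reporter imaging, minus 0.2% DMSO control.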

[11] = CCTE_Deisenroth_DEVTOX-GLR_Pluri_CellCount: Viability Assessment in CCTE's DevTox GLR-Pluri Assay Evaluation of Total Cell Counts, Deisenroth Lab (AID 2284430)
In short: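 RUES2-GLR human pluripotent cells, seeded 24 h, then differentiated 48 h with two chemical exposures 24 h apart; 10-point series 1 nM - 200 uM. Fixed, nuclear-stained, imaged (5 fields/well); nuclei count as % change vs 0.2% DMSO.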

[12] = CCTE_Deisenroth_AIME_96WELL_CTox_Active: Cytotoxicity Assessment (CTOX) in CCTE's 96-well Estrogen Receptor Transactivation Assay with AIME metabolic competence (metabolism positive), Deisenroth Lab (AID 2284028; active = hit-call score of the fitted dose curve at least 0.9, where 1 is the maximum)
In short: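 Chemicals (0.002–200 uM) were first incubated 2 h with alginate-immobilized phenobarbital/beta-naphthoflavone-induced male rat liver S9; conditioned medium then went onto VM7Luc4E2 cells for 24 h, with viability read by protease-substrate fluorescence, fitted bidirectionally.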

[13] = CCTE_Deisenroth_AIME_96WELL_CTox_Inactive: Cytotoxicity Assessment (CTOX) in CCTE's 96-well Estrogen Receptor Transactivation Assay without AIME metabolic competence (metabolism negative), Deisenroth Lab (AID 2284029; active = hit-call score of the fitted dose curve at least 0.9, where 1 is the maximum)
In short: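 Chemicals (0.002 - 200 uM, 10 points) incubated 2 h with alginate-water microspheres (no S9), then medium moved onto VM7Luc4E2 cells for 24 h. Viability by protease-substrate cleavage to fluorescent probe; bidirectional fitting.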

[14] = target: Estrogen receptor (Homo sapiens) (UniProt P03372); assay: CCTE_Deisenroth_AIME_96WELL_LUC_Active: CCTE's 96-well Estrogen Receptor Transactivation Assay with AIME metabolic competence (ERTA luciferase; metabolism positive), Deisenroth Lab (AID 2284023; active = hit-call score of the fitted dose curve at least 0.9, where 1 is the maximum)
Estrogen receptor (Homo sapiens), sequence (P03372 whole entry, looked up): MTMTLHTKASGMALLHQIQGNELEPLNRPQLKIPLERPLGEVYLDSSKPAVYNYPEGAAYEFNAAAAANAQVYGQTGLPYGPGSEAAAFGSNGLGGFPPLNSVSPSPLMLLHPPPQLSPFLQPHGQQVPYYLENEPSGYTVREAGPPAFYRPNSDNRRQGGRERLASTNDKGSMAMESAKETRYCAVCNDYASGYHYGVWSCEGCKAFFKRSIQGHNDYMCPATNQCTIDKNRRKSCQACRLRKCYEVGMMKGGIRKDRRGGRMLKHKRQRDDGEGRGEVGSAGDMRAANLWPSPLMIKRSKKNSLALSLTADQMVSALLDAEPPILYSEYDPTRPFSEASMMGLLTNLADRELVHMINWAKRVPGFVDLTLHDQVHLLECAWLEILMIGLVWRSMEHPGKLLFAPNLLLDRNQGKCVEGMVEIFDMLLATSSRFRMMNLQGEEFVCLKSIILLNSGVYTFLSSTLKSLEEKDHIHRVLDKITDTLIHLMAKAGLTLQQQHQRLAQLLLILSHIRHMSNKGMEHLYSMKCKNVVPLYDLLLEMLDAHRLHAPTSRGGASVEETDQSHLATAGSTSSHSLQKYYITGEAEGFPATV
In short: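 Chemicals pre-incubated 2 h with alginate-immobilized phenobarbital/beta-naphthoflavone-induced male Sprague Dawley rat liver S9, then medium transferred to VM7Luc4E2 cells for 24 h luciferase read-out. 10-point series 0.002 - 200 uM; fitted relative to 17beta-estradiol.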

[15] = target: Estrogen receptor (Homo sapiens) (UniProt P03372); assay: CCTE_Deisenroth_AIME_96WELL_LUC_Inactive: CCTE's 96-well Estrogen Receptor Transactivation Assay without AIME metabolic competence (ERTA luciferase; metabolism negative), Deisenroth Lab (AID 2284025; active = hit-call score of the fitted dose curve at least 0.9, where 1 is the maximum)
In short: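 VM7Luc4E2 breast cells, luciferase read 24 h after dosing with medium pre-incubated 2 h on alginate-water lids (metabolism negative). 10-point series 0.002–200 uM, single technical replicate, n≥4; fit relative to 17beta-estradiol.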

Measured: AC50

Nc1cccc2c1C(=O)N(C1CCC(=O)NC1=O)C2=O (configuration not stated)
active: [2] 272 nM | [3] 67 nM | [4] 155 µM | [5] 58.7 nM | [6] 29.5 µM | [7] 281 nM | [9] 1.04 µM | [10] 25.1 µM
inactive: [1] | [8] | [11]

CC/C(=C(\c1ccc(O)cc1)c1ccc(OCCN(C)C)cc1)c1ccccc1
active: [12] 57.8 µM | [13] 57.6 µM

Oc1ccccc1Cc1ccccc1
active: [14] 27.7 µM | [15] 27.7 µM | [12] 162 µM | [13] 175 µM
